Values joined by “and” are separate entries in the source; they are usually repeats but may differ in a detail not shown here. Equal values may be shown once. Records with an inconclusive call do not appear. More than one record can exist for a structure, and the calls need not agree. Active and inactive are the calls of the source. Rule for the calls: active = hit-call score of the fitted dose curve at least 0.9, where 1 is the maximum; inconclusive = response in the unintended direction; inactive = score below 0.9.

Among the data in PubChem BioAssay (EPA / NIEHS) are outcome and AC50 values, retold here.

The test system of this experiment is frog Estrogen Receptor (ER2), gene 100174814. The experiment can be described thus: ATG_frER2_XSP2: Attagene TRANS-FACTORIAL Multi-Species (XSP2) HepG2 Assay for frog Estrogen Receptor (ER2) (AID 2283828). On the procedure: ATG_XSP2_multi-species_TRANS is a cell-based, multiplexed assay created by modifying the existing Attagene TRANS-FACTORIAL system to include a panel of nuclear receptors from some or all the following species: human (Homo sapiens), mouse (Mus musculus), frog (Xenopus laevis), zebrafish (Danio rerio), chicken (Gallus gallus), and turtle (Chrysemys picta). The ECOTOX-FACTORIAL format uses HepG2, a human liver cell line, with measurements taken at 24 hours after chemical dosing in a 24-well plate. Xsp2 included 3 nM 6-alpha-fluorotestosterone and 1.5 nM norgestrel to stimulate the androgen receptor.ATG_frER2_XSP2 is one of 29 assay components measured or calculated from the ATG_XSP2_multi-species_TRANS assay. It is designed to make measurements of mRNA induction, a form of inducible reporter, as detected with fluorescence intensity signals by Reverse transcription polymerase chain reaction (RT-PCR) and Capillary electrophoresis technology.The assay endpoint ATG_frER2_XSP2 was analyzed in the positive analysis fitting direction relative to DMSO as the negative control and baseline of activity. Using a type of inducible reporter, measures of mRNA for gain-of-signal activity can be used to understand the reporter gene at the transcription factor-level as they relate to the gene ER. Furthermore, this assay endpoint can be referred to as a primary readout, because this assay has produced multiple assay endpoints where this one serves a reporter gene function. To generalize the intended target to other relatable targets, this assay endpoint is annotated to the nuclear receptor intended target family, where the subfamily is steroidal.
Human liver HepG2 cells are transiently transfected with multiple reporter transcription units (MRTUs) in 6-well plates using FuGene 6 reagent (Roche; 3 ml FuGene/1 mg DNA). The MRTU constructs are regulated by a cis-regulating element (promoter). […] A major difference between the CIS and TRANS system is that in CIS activities of endogenous TFs are measured, whereas the TRANS assay evaluates changes in activities of exogenous, chimeric NR-Gal4 proteins. […] At the end of 24 hour incubation, total RNA was isolated using TriZol reagent (Invitrogen). The isolated RNA is then reverse-transcribed using oligo(dT) primer and Mo-MLV reverse transcriptase (Invitrogen) with DNAse I (Ambion) treatment for 30 min. The one-tenth of the produced cDNA was amplified by PCR using Taq DNA polymerase (Invitrogen) and two reporter sequence-specific primers. The PCR products were fluorescently labeled by primer extension with 6-arboxyfluorescein (6-FAM) 5'-labeled reporter sequence-specific primer (2 min at 95 C, 20 s at 68 C and 10 min at 72 C) and these products were digested with 5U of HpaI (New England Biolabs) for 2h at 37 C. The fragments were purified using Qiaquick PCR columns (Qiagen), analyzed on an ABI 3130xL genetic analyzer (Applied Biosystems) with peak positions identified by using a set of X-rhodamine (ROX)-labeled MapMarker1000 molecular weight standards (BioVentures). The raw capillary electrophoresis data was processed using Attagraph software (Attagene).
By AC50 is commonly meant the midpoint of the concentration-response curve, whichever way the signal moves. For `CCCCC(CC)COC(=O)c1ccc(C(=O)OCC(CC)CCCC)c(C(=O)OCC(CC)CCCC)c1` (configuration not stated), the outcome was inactive and the AC50 is 36.8 µM (active). As to `Oc1ccc2ccc3cccc4ccc1c2c34`, the AC50 was 8.67 µM (active) and 1.64 µM (active). Turning to `CCC[CH2][Sn]([Cl])([CH2]CCC)[CH2]CCC`, the compound was classed as inactive. Regarding `O=[N+]([O-])c1ccc(Oc2ccc(Cl)cc2Cl)cc1`, the compound was classed as inactive and the AC50 is 27 µM (active). As for `Clc1ccc(C(c2ccc(Cl)cc2)C(Cl)(Cl)Cl)cc1`, the AC50 was 30.9 µM (active). Turning to `CC(C)(C)C(O)(CCc1ccc(Cl)cc1)Cn1cncn1` (configuration not stated), the outcome was inactive. Take `CCC(C)c1ccc(O)cc1` (configuration not stated): the AC50 is 9.87 µM (active) and 3.44 µM (active). With `CCCCOC(=O)c1ccccc1C(=O)OCc1ccccc1`, the AC50 is 24.7 µM (active). With `Clc1ccc(C(c2ccc(Cl)cc2)C(Cl)Cl)cc1`, the AC50 was 5.5 µM (active). On the same count and under the same terms, as for `c1ccc2c(c1)-c1cccc3cccc-2c13`, the figure is 33.4 µM (active) and 25.2 µM (active).
